# Test results reported in ChEMBL document CHEMBL1961873, “Compounds: GSK PKIS; Assays: Nanosyn kinase panel” (2012).
# Assays:
# [1] = molecular target: Calcium/calmodulin-dependent protein kinase type II subunit alpha (Homo sapiens) (UniProt Q9UQM7); conditions: at 1 µM;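 further: reported value is a mean percent inhibition of CAMK2A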
# [2] = molecular target: Calcium/calmodulin-dependent protein kinase type II subunit delta (Homo sapiens) (UniProt Q13557); conditions: at 0.1 µM
# [3] = molecular target: Calcium/calmodulin-dependent protein kinase type II subunit delta (Homo sapiens) (UniProt Q13557); conditions: at 1 µM
# [4] = molecular target: T1, Calcium/calmodulin-dependent protein kinase type IV (Homo sapiens) (UniProt Q16566); conditions: at 0.1 µM
# T1 sequence (whole entry): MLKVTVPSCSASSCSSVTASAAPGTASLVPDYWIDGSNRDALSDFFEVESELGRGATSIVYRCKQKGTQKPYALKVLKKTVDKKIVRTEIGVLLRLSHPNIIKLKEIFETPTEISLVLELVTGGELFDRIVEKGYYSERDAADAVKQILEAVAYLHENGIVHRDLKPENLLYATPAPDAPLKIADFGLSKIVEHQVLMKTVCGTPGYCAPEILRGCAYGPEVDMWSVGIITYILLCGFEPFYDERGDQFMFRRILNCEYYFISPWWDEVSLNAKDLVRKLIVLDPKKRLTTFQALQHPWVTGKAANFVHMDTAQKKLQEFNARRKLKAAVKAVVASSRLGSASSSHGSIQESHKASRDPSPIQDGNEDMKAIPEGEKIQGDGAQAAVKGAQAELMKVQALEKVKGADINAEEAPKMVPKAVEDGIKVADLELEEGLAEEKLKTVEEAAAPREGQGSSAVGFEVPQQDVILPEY
# [5] = molecular target: T1, Calcium/calmodulin-dependent protein kinase type IV (Homo sapiens); conditions: at 1 µM
# [6] = molecular target: T2, Serine/threonine-protein kinase Chk1 (Homo sapiens) (UniProt O14757); conditions: at 0.1 µM
# T2 sequence (whole entry): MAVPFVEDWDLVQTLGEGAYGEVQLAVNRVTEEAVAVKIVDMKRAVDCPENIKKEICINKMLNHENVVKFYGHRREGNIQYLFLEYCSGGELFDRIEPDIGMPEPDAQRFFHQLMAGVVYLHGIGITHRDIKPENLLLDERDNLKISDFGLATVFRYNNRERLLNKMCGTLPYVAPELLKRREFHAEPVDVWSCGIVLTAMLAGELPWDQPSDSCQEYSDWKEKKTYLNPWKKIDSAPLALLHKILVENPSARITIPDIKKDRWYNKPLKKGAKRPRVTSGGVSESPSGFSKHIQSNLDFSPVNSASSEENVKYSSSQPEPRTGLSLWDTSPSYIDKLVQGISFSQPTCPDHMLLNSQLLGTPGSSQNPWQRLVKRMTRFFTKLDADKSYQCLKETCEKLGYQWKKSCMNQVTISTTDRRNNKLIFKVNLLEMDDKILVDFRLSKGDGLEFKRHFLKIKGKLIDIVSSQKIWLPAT
# [7] = molecular target: T2, Serine/threonine-protein kinase Chk1 (Homo sapiens); conditions: at 1 µM
# [8] = molecular target: Serine/threonine-protein kinase Chk2 (Homo sapiens) (UniProt O96017); conditions: at 0.1 µM
# Chain of Serine/threonine-protein kinase Chk2 (Homo sapiens) (O96017 whole entry): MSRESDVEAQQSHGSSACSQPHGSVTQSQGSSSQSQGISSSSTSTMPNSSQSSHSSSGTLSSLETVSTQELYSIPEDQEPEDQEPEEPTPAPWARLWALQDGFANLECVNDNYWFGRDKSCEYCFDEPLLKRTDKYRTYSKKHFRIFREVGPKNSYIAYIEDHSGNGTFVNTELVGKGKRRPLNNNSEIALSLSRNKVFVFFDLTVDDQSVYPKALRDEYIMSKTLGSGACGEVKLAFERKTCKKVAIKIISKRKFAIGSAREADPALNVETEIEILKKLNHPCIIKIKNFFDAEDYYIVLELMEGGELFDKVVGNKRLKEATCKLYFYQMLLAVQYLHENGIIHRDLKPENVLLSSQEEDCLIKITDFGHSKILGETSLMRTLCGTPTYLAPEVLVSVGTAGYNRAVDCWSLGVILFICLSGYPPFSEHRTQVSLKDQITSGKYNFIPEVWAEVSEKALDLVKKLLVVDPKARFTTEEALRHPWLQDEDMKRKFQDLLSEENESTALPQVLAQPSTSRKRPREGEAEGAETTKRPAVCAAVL
# [9] = molecular target: Serine/threonine-protein kinase Chk2 (Homo sapiens) (UniProt O96017); conditions: at 1 µM
# [10] = molecular target: Death-associated protein kinase 1 (Homo sapiens) (UniProt P53355); conditions: at 0.1 µM
# [11] = molecular target: Death-associated protein kinase 1 (Homo sapiens) (UniProt P53355); conditions: at 1 µM
# [12] = molecular target: T3, Serine/threonine-protein kinase DCLK2 (Homo sapiens) (UniProt Q8N568); conditions: at 0.1 µM
# T3 sequence (whole entry): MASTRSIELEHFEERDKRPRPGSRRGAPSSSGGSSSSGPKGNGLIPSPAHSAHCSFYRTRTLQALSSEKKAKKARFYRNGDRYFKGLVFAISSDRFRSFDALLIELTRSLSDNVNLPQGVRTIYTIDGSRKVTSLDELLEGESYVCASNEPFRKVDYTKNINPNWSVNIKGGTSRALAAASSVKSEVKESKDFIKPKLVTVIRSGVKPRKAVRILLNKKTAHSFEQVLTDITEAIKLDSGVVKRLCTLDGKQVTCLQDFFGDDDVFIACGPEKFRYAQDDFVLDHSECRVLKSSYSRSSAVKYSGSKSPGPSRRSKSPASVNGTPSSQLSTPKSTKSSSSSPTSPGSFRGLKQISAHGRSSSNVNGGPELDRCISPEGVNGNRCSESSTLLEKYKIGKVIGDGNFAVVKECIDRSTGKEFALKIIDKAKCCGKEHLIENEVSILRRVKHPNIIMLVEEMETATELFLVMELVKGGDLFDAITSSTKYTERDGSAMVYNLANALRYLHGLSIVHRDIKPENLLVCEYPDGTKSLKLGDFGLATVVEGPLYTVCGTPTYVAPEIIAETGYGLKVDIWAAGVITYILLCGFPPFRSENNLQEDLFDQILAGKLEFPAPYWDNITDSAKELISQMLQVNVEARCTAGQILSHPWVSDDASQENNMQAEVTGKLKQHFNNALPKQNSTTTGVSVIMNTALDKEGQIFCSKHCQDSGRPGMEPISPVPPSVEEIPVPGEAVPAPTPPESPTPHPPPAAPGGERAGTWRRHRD
# [13] = molecular target: T3, Serine/threonine-protein kinase DCLK2 (Homo sapiens); conditions: at 1 µM
# [14] = molecular target: MAP kinase-activated protein kinase 2 (Homo sapiens) (UniProt P49137); conditions: at 0.1 µM
# Chain of MAP kinase-activated protein kinase 2 (Homo sapiens) (P49137 whole entry, looked up): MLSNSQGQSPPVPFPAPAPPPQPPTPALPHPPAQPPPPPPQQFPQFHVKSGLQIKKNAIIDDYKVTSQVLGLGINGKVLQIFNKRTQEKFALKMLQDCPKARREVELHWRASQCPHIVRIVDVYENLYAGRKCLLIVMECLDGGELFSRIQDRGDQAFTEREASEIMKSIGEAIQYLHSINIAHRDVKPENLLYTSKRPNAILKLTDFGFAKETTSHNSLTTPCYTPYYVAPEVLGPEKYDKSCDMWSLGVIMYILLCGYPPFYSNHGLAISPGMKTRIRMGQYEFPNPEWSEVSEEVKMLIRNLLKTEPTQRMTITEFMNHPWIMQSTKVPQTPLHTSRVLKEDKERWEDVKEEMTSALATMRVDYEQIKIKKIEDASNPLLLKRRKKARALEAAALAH
# [15] = molecular target: MAP kinase-activated protein kinase 2 (Homo sapiens) (UniProt P49137); conditions: at 1 µM
# [16] = molecular target: MAP kinase-activated protein kinase 3 (Homo sapiens) (UniProt Q16644); conditions: at 0.1 µM
# Chain of MAP kinase-activated protein kinase 3 (Homo sapiens) (Q16644 whole entry, looked up): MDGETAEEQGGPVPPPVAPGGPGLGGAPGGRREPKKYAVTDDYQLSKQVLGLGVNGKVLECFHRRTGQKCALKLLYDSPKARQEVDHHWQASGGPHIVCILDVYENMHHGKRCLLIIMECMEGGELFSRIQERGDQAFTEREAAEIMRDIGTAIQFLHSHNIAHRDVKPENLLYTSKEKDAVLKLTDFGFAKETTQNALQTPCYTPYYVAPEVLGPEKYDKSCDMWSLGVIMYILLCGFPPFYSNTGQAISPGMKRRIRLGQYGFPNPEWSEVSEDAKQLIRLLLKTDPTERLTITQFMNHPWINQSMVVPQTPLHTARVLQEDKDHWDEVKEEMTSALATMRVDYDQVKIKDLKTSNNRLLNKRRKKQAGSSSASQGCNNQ
# [17] = molecular target: MAP kinase-activated protein kinase 3 (Homo sapiens) (UniProt Q16644); conditions: at 1 µM
# [18] = molecular target: Serine/threonine-protein kinase MARK1 (Homo sapiens) (UniProt Q9P0L2); conditions: at 0.1 µM
# Chain of Serine/threonine-protein kinase MARK1 (Homo sapiens) (Q9P0L2 whole entry, looked up): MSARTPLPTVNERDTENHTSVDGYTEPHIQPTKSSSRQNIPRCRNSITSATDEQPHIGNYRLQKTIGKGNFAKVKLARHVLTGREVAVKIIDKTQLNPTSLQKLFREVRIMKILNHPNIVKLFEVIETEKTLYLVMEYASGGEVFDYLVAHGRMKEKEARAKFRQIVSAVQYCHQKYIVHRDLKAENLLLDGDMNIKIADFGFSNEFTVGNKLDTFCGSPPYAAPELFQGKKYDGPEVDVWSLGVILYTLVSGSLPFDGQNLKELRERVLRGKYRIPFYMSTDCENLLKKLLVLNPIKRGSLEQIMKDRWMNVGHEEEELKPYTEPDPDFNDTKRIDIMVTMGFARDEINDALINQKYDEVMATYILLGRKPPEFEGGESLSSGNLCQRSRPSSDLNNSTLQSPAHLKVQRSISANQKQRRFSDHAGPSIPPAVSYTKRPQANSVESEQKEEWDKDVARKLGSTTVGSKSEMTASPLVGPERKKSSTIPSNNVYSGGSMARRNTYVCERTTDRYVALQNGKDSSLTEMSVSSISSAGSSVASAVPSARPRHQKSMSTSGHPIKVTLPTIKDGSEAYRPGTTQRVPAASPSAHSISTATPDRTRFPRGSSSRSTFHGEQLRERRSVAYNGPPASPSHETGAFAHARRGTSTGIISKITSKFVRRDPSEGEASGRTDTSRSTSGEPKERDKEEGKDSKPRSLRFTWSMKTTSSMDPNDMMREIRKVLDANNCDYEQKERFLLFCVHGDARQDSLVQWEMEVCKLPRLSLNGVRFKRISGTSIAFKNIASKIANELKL
# [19] = molecular target: Serine/threonine-protein kinase MARK1 (Homo sapiens) (UniProt Q9P0L2); conditions: at 1 µM
# [20] = molecular target: MAP/microtubule affinity-regulating kinase 3 (Homo sapiens) (UniProt P27448); conditions: at 0.1 µM;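 further: mean percent inhibition of MARK3 kinase activity, measured within the GSK PKIS screening panel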
# Chain of MAP/microtubule affinity-regulating kinase 3 (Homo sapiens) (P27448 whole entry, looked up): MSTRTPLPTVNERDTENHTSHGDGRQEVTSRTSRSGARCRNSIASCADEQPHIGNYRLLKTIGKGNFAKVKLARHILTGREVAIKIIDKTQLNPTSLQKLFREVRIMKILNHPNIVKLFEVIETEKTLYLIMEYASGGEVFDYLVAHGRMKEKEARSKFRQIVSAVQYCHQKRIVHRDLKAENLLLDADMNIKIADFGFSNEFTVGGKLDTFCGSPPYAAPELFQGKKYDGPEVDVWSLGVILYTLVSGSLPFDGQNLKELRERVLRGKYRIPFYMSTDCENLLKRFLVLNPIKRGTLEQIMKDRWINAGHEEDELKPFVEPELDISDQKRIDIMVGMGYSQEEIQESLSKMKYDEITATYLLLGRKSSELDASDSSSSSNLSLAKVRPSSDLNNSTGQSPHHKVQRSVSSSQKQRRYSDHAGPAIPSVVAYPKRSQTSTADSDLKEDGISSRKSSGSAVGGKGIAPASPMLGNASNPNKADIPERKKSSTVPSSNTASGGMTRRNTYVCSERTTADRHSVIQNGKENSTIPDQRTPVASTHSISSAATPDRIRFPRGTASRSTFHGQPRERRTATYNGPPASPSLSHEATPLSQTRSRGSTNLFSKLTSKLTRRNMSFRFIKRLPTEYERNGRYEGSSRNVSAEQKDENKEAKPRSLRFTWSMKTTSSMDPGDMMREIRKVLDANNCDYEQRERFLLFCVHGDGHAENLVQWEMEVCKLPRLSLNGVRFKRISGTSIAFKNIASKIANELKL
# Chain of Calcium/calmodulin-dependent protein kinase type II subunit alpha (Homo sapiens) (Q9UQM7 whole entry): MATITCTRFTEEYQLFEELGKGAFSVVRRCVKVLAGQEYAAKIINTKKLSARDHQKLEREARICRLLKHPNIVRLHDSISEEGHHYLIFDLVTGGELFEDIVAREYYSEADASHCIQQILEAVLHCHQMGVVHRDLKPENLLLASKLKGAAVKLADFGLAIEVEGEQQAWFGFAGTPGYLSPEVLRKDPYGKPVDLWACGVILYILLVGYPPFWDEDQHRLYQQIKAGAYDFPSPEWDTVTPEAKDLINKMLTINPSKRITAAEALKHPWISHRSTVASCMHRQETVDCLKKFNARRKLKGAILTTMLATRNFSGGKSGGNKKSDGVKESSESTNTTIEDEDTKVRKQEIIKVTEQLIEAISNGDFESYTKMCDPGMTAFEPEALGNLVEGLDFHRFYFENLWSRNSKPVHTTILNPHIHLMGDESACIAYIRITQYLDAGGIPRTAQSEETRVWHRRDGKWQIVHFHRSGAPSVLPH
# Chain of Calcium/calmodulin-dependent protein kinase type II subunit delta (Homo sapiens) (Q13557 whole entry): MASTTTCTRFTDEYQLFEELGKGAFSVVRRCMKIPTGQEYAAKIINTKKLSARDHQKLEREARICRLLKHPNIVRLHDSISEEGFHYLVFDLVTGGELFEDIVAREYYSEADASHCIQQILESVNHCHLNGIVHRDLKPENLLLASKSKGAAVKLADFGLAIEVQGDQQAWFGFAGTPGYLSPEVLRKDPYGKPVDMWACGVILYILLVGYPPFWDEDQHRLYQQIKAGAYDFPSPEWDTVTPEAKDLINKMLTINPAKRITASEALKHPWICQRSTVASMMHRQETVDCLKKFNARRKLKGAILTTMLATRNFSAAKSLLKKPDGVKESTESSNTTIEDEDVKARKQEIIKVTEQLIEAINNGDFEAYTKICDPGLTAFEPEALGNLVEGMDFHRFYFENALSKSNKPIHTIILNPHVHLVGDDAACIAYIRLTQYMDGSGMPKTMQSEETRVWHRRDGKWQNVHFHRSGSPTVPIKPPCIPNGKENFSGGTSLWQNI
Structure (SMILES),inhibition [1] [%],inhibition [2] [%],inhibition [3] [%],inhibition [4] [%],inhibition [5] [%],inhibition [6] [%],inhibition [7] [%],inhibition [8] [%],inhibition [9] [%],inhibition [10] [%],inhibition [11] [%],inhibition [12] [%],inhibition [13] [%],inhibition [14] [%],inhibition [15] [%],inhibition [16] [%],inhibition [17] [%],inhibition [18] [%],inhibition [19] [%],inhibition [20] [%]
Cc1cc(-c2ccccn2)cc(C)c1/C=C/c1cncc(-c2nn[nH]n2)c1,1.59,2.75,5,-1.17,-1.4,4.62,4.81,2.62,4.43,6.16,4.15,-0.19,1.55,2.23,2.74,4.19,6.94,1.24,4.82,2.15
FC(F)(F)c1ccc(-c2nn3ncccc3c2-c2ccnc(Nc3ccc4c(c3)OCCO4)n2)cc1,-2.19,-3.32,-2.99,-4.88,-4.43,0.08,1.68,3.99,5.26,1.54,1.79,5.13,2.77,3.11,3.56,10.3,30.6,4.61,6.64,5.66
COc1cccc(-n2nc(C)c3c(N/N=C(\C)c4ccncc4)ncnc32)c1,-0.32,0.75,1.55,-0.54,0.81,0.24,0.57,0.02,0.48,0.32,-0.72,-1,0.33,0.1,0.45,0.03,0.31,0.08,1.32,-0.48
CC(C)c1ccc(Nc2nccc(-c3cnn4ncccc34)n2)cc1,4.19,2.72,8.29,1.15,2.83,-1.58,-2.41,1.57,3.38,-1.79,-2.33,0.5,-1.7,0.86,0.39,3.55,6.14,0.51,4.24,2.56
O=C1Nc2ccccc2/C1=C/Nc1ccc2[nH]c(=O)[nH]c2c1,6.6,4.2,14.1,-1.23,-1.4,0.84,15.7,5.95,23.3,1.92,2.63,0.75,-0.33,2.44,2.97,6.76,8.08,6.25,32.5,2.47
CCn1c(-c2nonc2N)nc2ccc(F)cc21,3.68,3.98,3.55,-2.59,-2.75,3.58,8.57,3.29,4.58,8.42,10.7,0.68,0.5,2.81,3.62,4.6,5.57,14.8,6.7,2.41
Oc1cccc(-c2nc(-c3ccccc3)[nH]c2-c2ccncc2)c1,3.17,3.67,3.45,2.26,0.29,7.47,6.28,0.91,1.68,5.76,6.12,2.33,0.39,1.62,1.79,11.7,25.4,1.58,4.27,3.78
